# pKd: −log10 of the molar value.
# Biological target: T1, Zelda (Drosophila melanogaster, UniProt Q9VWC6 1319-1447)
# T1 sequence: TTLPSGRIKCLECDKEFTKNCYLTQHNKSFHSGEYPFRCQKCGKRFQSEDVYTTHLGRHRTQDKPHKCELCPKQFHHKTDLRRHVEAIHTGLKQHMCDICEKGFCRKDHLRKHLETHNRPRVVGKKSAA
# Assay: FP; 33 mM phosphate pH 7.0, 90 mM NaCl, 0.01% Tween 20, 0.1 mM DTT, 0.5% agarose; room temperature
# Details: tags: N-GST (pGEX-6P-1, kept); dsDNA, one strand shown
Sequence,binding signal,pKd
AACTTCAGGTACC,1.86 Kd / Kd of best base at the position,
GATTTCAGGTACC,2.27 Kd / Kd of best base at the position,
TATTTCAGGTACC,1.83 Kd / Kd of best base at the position,
AATTTTAGGTACC,4.6 Kd / Kd of best base at the position,
AATTTCAGGCACC,9.39 Kd / Kd of best base at the position,
AATATCAGGTACC,1.65 Kd / Kd of best base at the position,
AATTTCCGGTACC,36.1 Kd / Kd of best base at the position,
AATTTCAAGTACC,8.76 Kd / Kd of best base at the position,
AATTTCAGGTACG,2.98 Kd / Kd of best base at the position,
ACTTTCAGGTACC,1.87 Kd / Kd of best base at the position,
AATTTCAGGTTCC,14.1 Kd / Kd of best base at the position,
AATTTCAGGTACC,,~8.24
AATTTCAGGTGCC,9.55 Kd / Kd of best base at the position,
AATTTCGGGTACC,7.8 Kd / Kd of best base at the position,
AAATTCAGGTACC,1.56 Kd / Kd of best base at the position,
AATTTCTGGTACC,19.2 Kd / Kd of best base at the position,
AATTTCAGGAACC,19.3 Kd / Kd of best base at the position,
ATTTTCAGGTACC,1.63 Kd / Kd of best base at the position,
AATTTCACGTACC,11.7 Kd / Kd of best base at the position,
AATTTCAGTTACC,9.11 Kd / Kd of best base at the position,

Sequence,binding signal,pKd
AATTTCATGTACC,12.8 Kd / Kd of best base at the position,
AATGTCAGGTACC,1.84 Kd / Kd of best base at the position,
AATTTCAGGTACA,2.29 Kd / Kd of best base at the position,
AATTTCAGGGACC,12.3 Kd / Kd of best base at the position,
AGTTTCAGGTACC,2.05 Kd / Kd of best base at the position,
AATTTCAGATACC,12.3 Kd / Kd of best base at the position,
AATTGCAGGTACC,1.37 Kd / Kd of best base at the position,
AATTTCAGGTATC,2.16 Kd / Kd of best base at the position,
CATTTCAGGTACC,1.46 Kd / Kd of best base at the position,
AATTTGAGGTACC,17.6 Kd / Kd of best base at the position,
AATTTCAGCTACC,15.7 Kd / Kd of best base at the position,
AAGTTCAGGTACC,1.72 Kd / Kd of best base at the position,
AATTCCAGGTACC,1.28 Kd / Kd of best base at the position,
AATTTCAGGTCCC,10.1 Kd / Kd of best base at the position,
AATTTCAGGTAGC,1.01 Kd / Kd of best base at the position,
AATTTCAGGTAAC,1.38 Kd / Kd of best base at the position,
AATTACAGGTACC,1.77 Kd / Kd of best base at the position,
AATTTAAGGTACC,17.1 Kd / Kd of best base at the position,
AATTTCAGGTACT,2.11 Kd / Kd of best base at the position,
AATCTCAGGTACC,1.8 Kd / Kd of best base at the position,

# Reference: publication PMC5913336, “True equilibrium measurement of transcription factor-DNA binding affinities using automated polarization microscopy”
